The results in this text go back to the supplement of paper PMC8728848.

Common to all, as to assay: glycan array binding signal (z-score within array); higher = stronger binding
Common to all, as to details: glycan notation: IUPAC condensed, linker removed

The target of one experiment is Fuc(a1-2)Gal(b1-4)Glc. Summed up:
(§1)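 Glycan array data were curated from 3228 arrays in the Consortium for Functional Glycomics database and kept only where the protein sequence was available. Glycan names were converted to IUPAC-condensed notation, and columns mapping to the same glycan were averaged. The binding signal is a within-array Z-score, averaged across arrays of the same protein sequence at different concentrations or buffers and across linkers. Negative Z-scores can be read as non-binding.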

A further experiment deals with Fuc(a1-2)Gal(b1-4)GlcNAc. The essentials:
as §1

For experiment [1], the target named is Fuc(a1-2)Gal(b1-4)[Fuc(a1-3)]GlcNAc(b1-3)Gal(b1-4)[Fuc(a1-3)]GlcNAc(b1-3)Gal(b1-4)[Fuc(a1-3)]GlcNAc. Summed up: as §1
The target of experiment [2] is Fuc(a1-2)Gal(b1-4)[Fuc(a1-3)]GlcNAc(b1-3)GalNAc. Summed up:
as §1

Experiment [3] deals with Fuc(a1-2)[Gal(a1-3)]Gal(b1-4)GlcNAc(b1-2)Man(a1-3)[Fuc(a1-2)[Gal(a1-3)]Gal(b1-4)GlcNAc(b1-2)Man(a1-6)]Man(b1-4)GlcNAc(b1-4)[Fuc(a1-6)]GlcNAc. The essentials: as §1
In experiment [4] the target is Fuc(a1-2)[Gal(a1-3)]Gal(b1-4)[Fuc(a1-3)]Glc. The essentials:
as §1

Experiment [5] deals with Fuc(a1-2)[Gal(a1-3)]Gal(b1-4)[Fuc(a1-3)]GlcNAc. The essentials:
as §1

In experiment [6] the target is Fuc(a1-2)[GalNAc(a1-3)]Gal(b1-3)GlcNAc(b1-6)GalNAc. The essentials: as §1
Experiment [7] addresses Fuc(a1-2)[GalNAc(a1-3)]Gal(b1-4)[Fuc(a1-3)]GlcNAc(b1-3)GalNAc. The essentials:
as §1

Experiment [8] addresses Fuc(a1-2)[GalNAc(b1-3)]Gal. The essentials:
as §1

Experiment [9] deals with Gal(a1-3)Gal(b1-3)GlcNAc(b1-2)Man(a1-3)[Gal(a1-3)Gal(b1-3)GlcNAc(b1-2)Man(a1-6)]Man(b1-4)GlcNAc(b1-4)GlcNAc. Summed up:
as §1

Experiment [10] deals with Gal(a1-3)Gal(b1-3)[Fuc(a1-4)]GlcNAc(b1-2)Man(a1-3)[Gal(a1-3)Gal(b1-3)[Fuc(a1-4)]GlcNAc(b1-2)Man(a1-6)]Man(b1-4)GlcNAc(b1-4)GlcNAc. Summed up:
as §1

The target of another experiment is Gal(a1-3)Gal(b1-4)GlcNAc. Summed up:
as §1

Experiment [11] deals with Gal(b1-3)GlcNAc(b1-2)Man(a1-3)[GlcNAc(b1-4)][Gal(b1-3)GlcNAc(b1-2)Man(a1-6)]Man(b1-4)GlcNAc(b1-4)GlcNAc. Summed up:
as §1

The target of experiment [12] is Gal(b1-3)GlcNAc(b1-3)Gal(b1-4)GlcNAc(b1-2)[Gal(b1-3)GlcNAc(b1-3)Gal(b1-4)GlcNAc(b1-6)]Man(a1-6)[Gal(b1-3)GlcNAc(b1-3)Gal(b1-4)GlcNAc(b1-2)Man(a1-3)]Man(b1-4)GlcNAc(b1-4)[Fuc(a1-6)]GlcNAc. Summed up:
as §1

The target in experiment [13] is Gal(b1-4)GlcNAc(b1-2)Man(a1-3)[Gal(b1-4)GlcNAc(b1-2)Man(a1-6)]Man(b1-4)GlcNAc(b1-4)[Fuc(a1-6)]GlcNAc. Summed up:
as §1

Experiment [14] addresses Gal(b1-4)GlcNAc(b1-3)Gal(b1-4)GlcNAc(b1-2)[Gal(b1-4)GlcNAc(b1-3)Gal(b1-4)GlcNAc(b1-6)]Man(a1-6)[Gal(b1-4)GlcNAc(b1-3)Gal(b1-4)GlcNAc(b1-2)Man(a1-3)]Man(b1-4)GlcNAc(b1-4)GlcNAc. Summed up:
as §1

The target of experiment [15] is Gal(b1-4)GlcNAc(b1-3)Gal(b1-4)GlcNAc(b1-2)[Gal(b1-4)GlcNAc(b1-3)Gal(b1-4)GlcNAc(b1-6)]Man(a1-6)[Gal(b1-4)GlcNAc(b1-3)Gal(b1-4)GlcNAc(b1-2)Man(a1-3)]Man(b1-4)GlcNAc(b1-4)[Fuc(a1-6)]GlcNAc. The essentials: as §1
Experiment [16] concerns the target Gal(b1-4)GlcNAc(b1-3)Gal(b1-4)GlcNAc(b1-3)Gal(b1-4)GlcNAc(b1-3)Gal(b1-4)GlcNAc(b1-3)Gal(b1-4)GlcNAc(b1-2)[Gal(b1-4)GlcNAc(b1-3)Gal(b1-4)GlcNAc(b1-3)Gal(b1-4)GlcNAc(b1-3)Gal(b1-4)GlcNAc(b1-3)Gal(b1-4)GlcNAc(b1-6)]Man(a1-6)[Gal(b1-4)GlcNAc(b1-3)Gal(b1-4)GlcNAc(b1-3)Gal(b1-4)GlcNAc(b1-3)Gal(b1-4)GlcNAc(b1-3)Gal(b1-4)GlcNAc(b1-2)Man(a1-3)]Man(b1-4)GlcNAc(b1-4)[Fuc(a1-6)]GlcNAc. Summed up:
as §1

Experiment [17] deals with Gal3S(b1-4)[Fuc(a1-3)]GlcNAc6S. Summed up: as §1
Another experiment has as its target Gal6S(b1-4)Glc6S. The essentials:
as §1

The target of experiment [18] is Glc(a1-6)Glc(a1-6)Glc(a1-6)Glc. The essentials:
as §1

Experiment [19] concerns the target GlcA3S(b1-3)Gal(b1-4)GlcNAc(b1-3)Gal(b1-4)Glc. The essentials: as §1
In experiment [20] the target is GlcNAc(b1-2)Man(a1-3)[GlcNAc(b1-2)Man(a1-6)]Man(b1-4)GlcNAc(b1-4)[Fuc(a1-6)]GlcNAc. Summed up:
as §1

About 410 targets per protein were measured; listed, in parts, are those with the strongest signals and a random draw of the rest.

B1: Nc3LysM (protein)
chain: QFTVPPDTTAEPNTIKTCTWWHVAGSGDSCTSIASTYGITSEQFARWDMETTDSPKNPSVATACKLTVGNSYCIENNFGQDDPPTPSISSSTLIGTATTSTTASTTTGNGISTPTPIQEGMETATTTTSSGNGITTPTPTQAGMETVGNCDRFHLVKSGDQCGTIASTYGITLANFYSWNPAVGTSCQSLWLDTYVCVRTIGFVPPKTTTTTTKKPTSTTSAGGVATPTPTQPGMETVSGCKKFHKGRGNVSTVASGDQCGTIATRYGISLANFYSWNPAVGSSCQTLWLDYYVCVGR
Turning to B1, the “glycan array binding signal (z-score)” value is 0.401 in the experiment with Fuc(a1-2)Gal(b1-4)Glc; -0.219 with Fuc(a1-2)Gal(b1-4)GlcNAc; 0.172 in experiment [1]; -0.251 in experiment [2]; -0.173 in [3]; 0.064 in experiment [4]. Besides, the “glycan array binding signal (z-score)” value in experiment [5] was -0.157; in experiment [6], -0.237; in experiment [7] it was -0.076; in [8], -0.092; in experiment [9] it was 0.295; in experiment [10], 0.161. Besides, the “glycan array binding signal (z-score)” value was 0.019 with Gal(a1-3)Gal(b1-4)GlcNAc; 0.083 in experiment [11]; 0.304 in [12]; -0.048 in experiment [13]; 0.008 in experiment [14]; -0.048 in experiment [15]. Moreover, the “glycan array binding signal (z-score)” value in experiment [16] is 0.342; in [17] it was 0.178; with Gal6S(b1-4)Glc6S, 0.307; in experiment [18], 0.326; in experiment [19], -0.126; in experiment [20] it was 0.106.
